# ATXN viability: cell viability loss in ATXN counter-screen. S2 cells (HEK-293 line with an ATXN2-luciferase reporter) viability, CellTiter-Fluor protease fluorescence, 24 h. Potency, µM (titrated, usually from 56.7 µM), usual class: cytotoxic. 400,000 tested, 0.49% active. AID 651635; further: nearly all actives have a fitted effect of over 40% in size
# KB-3-1 tox: KB-3-1 parental cell cytotoxicity. KB-3-1 viability, CellTiter-Glo ATP luminescence, 72 h. Potency, µM (highest dose often 46.1 µM), most hits filed as cytotoxic. 400,000 tested, 1.4% active; further: on the % scale 0 is the no-effect control and ±100 the full control effect; nearly all actives have a fitted effect of over 60% in size
#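 Luminescent ATP read-out (CellTiter-Glo) measures survival of drug-naive KB-3-1 cells after 72 h compound exposure at 37 °C. Titration series was screened from lowest to highest concentration, with DMSO vehicle plates as background controls.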
# HepG2 tox-1: kills HepG2 cells in TGF-b inhibitor counter-screen; Potency, µM (highest dose often 46.1 µM), without a hit: at the highest dose activity change, negative = cytotoxicity, hits mostly cytotoxic; HepG2 CAGA-GFP viability, ATP luminescence, 18 h; 410,000 tested, 0.76% active
#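 CellTiter-Glo luminescence gave cytotoxicity after 18 hours at 37 degrees C. The cells were HepG2 CAGA-GFP in 1% FBS DMEM, stimulated with 500 pg/mL TGF-beta after compound addition. %Activity was normalised to no-cell wells (complete cell-killing) and DMSO (no toxicity), and curves were fitted and classified.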
# TGFb inhibitor: TGF-b pathway inhibition; HepG2 CAGA-GFP TGF-b/SMAD3 reporter, GFP fluorescence, 18 h; TGF-beta stimulated, 500 pg/mL final; 410,000 tested, 1.2% active; Potency, µM (titrated, usually from 46.1 µM), without a hit: at the top dose activity, negative = inhibition, usual class: inhibitors; further: on the % scale 0 is the no-effect control and ±100 the full control effect; nearly all actives have a fitted effect of over 65% in size
#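 HEPG2 CAGA-GFP cells (1000/well, DMEM with 1% FBS) were pre-incubated 2 h at 37 degrees C, given compound by pin tool, then stimulated with TGF-beta at 500 pg/mL final for 18 h before per-cell GFP fluorescence imaging.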
# ATXN2 expr inh: inhibitors of ATXN2 expression | HEK-293 ATXN2-luciferase reporter, luminescence, 24 h | Potency, µM (top dose mostly 57 µM), inactives show at the top dose activity change, negative = inhibition, usual class: inhibitors | 360,000 tested, 0.72% active | AID 1745845; further: on the % scale 0 is the no-effect control and ±100 the full control effect; nearly all actives have a fitted effect of over 55% in size
#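 ATXN2-luciferase reporter cells (luciferase flanked by upstream and downstream ATXN2 gene portions) were treated 24 h at 37 °C with compounds at up to 57 uM. SteadyGlo luminescence gave expression; GF-AFC fluorescence gave viability.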
# KB-V1 MDR tox: KB-V1 MDR subline cytotoxicity; KB-V1 MDR cells viability, CellTiter-Glo, 72 h; 400,000 tested, 3.4% active; AID 1347076; Potency, µM (top dose mostly 46.1 µM), usual class: cytotoxic; further: on the % scale 0 is the no-effect control and ±100 the full control effect; nearly all actives have a fitted effect of over 60% in size
#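 Compound-treated KB-V1 multidrug-resistant cells, 72 h, 37 degrees C; viability by CellTiter-Glo. Fitted qHTS curves give the values.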
# TGFb CAGA inh: confirmation of TGF-b signaling inhibitors in HepG2 reporter cells; shares compounds with TGFb inhibitor; HepG2 CAGA-GFP TGF-b reporter, GFP fluorescence, 18 h; cells stimulated with TGF-beta, 500 pg/mL; Potency, µM (top dose mostly 46.1 µM), for inactives: at the top dose activity, negative = inhibition, most hits filed as inhibitors; 1,600 tested, 63% active; AID 720534; further: on the % scale 0 is the no-effect control and ±100 the full control effect; nearly all actives have a fitted effect of over 65% in size
# HepG2 tox-2: HepG2 cytotoxicity, TGF-b inhibitor counterscreen. shares compounds with TGFb inhibitor. HepG2 CAGA-GFP viability, ATP luminescence, 18 h; cells stimulated with TGF-beta, 500 pg/mL. Potency, µM (series often up to 46.1 µM), for the others: at the highest dose activity, negative = cytotoxicity, actives largely listed as inhibitors. 1,600 tested, 27% active; further: on the % scale 0 is the no-effect control and ±100 the full control effect; nearly all actives have a fitted effect of over 70% in size
# TGFb CCL64 inh: TGF-b inhibition, CCL64 orthogonal assay; shares compounds with TGFb inhibitor; CCL64 CAGA-GFP reporter, TGF-b stimulated, GFP fluorescence, 18 h; Potency, µM (highest dose often 46.1 µM), without a hit: top-dose activity, negative = inhibition, most hits filed as inhibitors; 1,600 tested, 41% active; further: nearly all actives have a fitted effect of over 65% in size
# TGFb COP inh: blocks TGF-b signaling in HepG2 COP reporter; shares compounds with TGFb inhibitor; HepG2 COP-GFP TGF-b reporter, GFP fluorescence, 18 h; cells stimulated by added recombinant TGF-beta; Potency, µM (titrated, usually from 46.1 µM), for the others: at the highest dose activity, negative = inhibition, usual class: inhibitors; 1,600 tested, 3% active; AID 720537; further: nearly all actives have a fitted effect of over 70% in size
# The depositor's hits bear a star; i = inactive; ? = inconclusive; / = not tested or not shown; [ ] = another dose, or the depositor's remark. Sampled rows, rich in hits. Any-hit rate of the full collection: about 5.9%. The call rests on the fitted dose curve; in most records, active means well fitted curve in the direction sought with a large enough effect; inconclusive means small, poorly fitted or top-dose-only effect, or another doubt; inactive means no such curve, though single readings can be large; an effect the other way counts as inactive or inconclusive. Potency means the concentration at half of the fitted maximal effect.
SMILES,ATXN viability,KB-3-1 tox,HepG2 tox-1,TGFb inhibitor,ATXN2 expr inh,KB-V1 MDR tox,TGFb CAGA inh,HepG2 tox-2,TGFb CCL64 inh,TGFb COP inh
COc1ccccc1C(CNC(=O)c1ccc(OCc2c(C)noc2C)cc1)N1CCCC1 (stereo not drawn),i,?,-45%,-15%,-14%,?,/,/,/,/
CCN(CC)C(=O)c1nc[nH]c1C(=O)N1CCN(c2ccccc2)CC1,i,?,4%,?,8%,i,-5%,3%,8%,18%
Cc1cc(C(=O)N2CCN(C/C=C/c3ccccc3)CC2)cs1,i,i,-8%,16µM*,5%,16µM*,?,-17%,9%,-22%
COc1cc(/C=C/C(=O)c2ccc([N+](=O)[O-])o2)ccc1O,3.5µM*,i,-45%,1.1µM*,?,i,4.1µM*,8.2µM*,2.9µM*,?
CCN(C[C@H]1N[C@@](Cc2ccccc2)(C(=O)OC)[C@H]2C(=O)N(Cc3ccccc3)C(=O)[C@@H]12)C(=O)Nc1ccc(F)cc1,?,?,-6%,13µM*,-18%,i,23µM*,-17%,?,-2%
COc1cccc(C(=O)NCC2Cc3cccc(-c4cccnc4)c3O2)c1 (stereo not drawn),i,/,/,/,/,/,/,/,/,/
O=c1cnc2ccccc2n1Cc1ccc(Br)cc1,i,i,-34%,-15%,2%,?,/,/,/,/
COc1ccc(NC(=O)c2nnn(Cc3ccccc3C)c2N)c(OC)c1,i,?,4%,28%,?,i,/,/,/,/
COc1ccc(C(=O)CSc2cc(C)nc(SCC(=O)c3ccc(C)cc3)n2)cc1,i,?,-2%,?,-4%,i,?,0%,0%,0%
C[C@]12c3[nH]c4cc(-c5ccco5)ccc4c3CCN1C(=O)[C@@H](CC(=O)NCC13CC4CC(CC(C4)C1)C3)C[C@@H]2C(=O)N1CCOCC1,?,?,-3%,10µM*,?,23µM*,9.2µM*,?,?,60%
CCC(C)Sc1ccc([C@@H]2[C@@H]3C(=O)N(CC)C(=O)[C@@H]3[C@]3(C(=O)OC)CCCCN23)cc1OC (stereo partly drawn),i,i,-7%,?,-5%,i,?,2%,-23%,5%
O=C1CCc2cc(S(=O)(=O)Nc3cccc(Br)c3)ccc2N1,/,i,/,/,/,i,/,/,/,/
CCOc1ccc(/C=C/C(O)=C2/C(=O)NC3(C)CC2c2ccccc2O3)cc1OC (stereo not drawn),?,?,-26%,-31%,-12%,?,/,/,/,/
CCn1c2ccccc2c2cc(/C=N/NC(=O)c3ccccc3C)ccc21,i,21µM*,-12%,4µM*,?,5.2µM*,8.2µM*,4.1µM*,?,18%
NC(c1csc(NC(=O)Nc2cccc(Cl)c2)n1)c1ccccc1Cl (stereo not drawn),?,i,-89%,10µM*,?,i,18µM*,?,?,73%
O=C(O)c1cccc(NC(=O)c2ccccc2)c1,i,i,-17%,1%,-3%,?,/,/,/,/
CC(C)Oc1ccc(CN=C(N)N=C(N)N)cc1Cl,i,?,-16%,-11%,-2%[11.3 µM],i,/,/,/,/
CCOc1ccc(Cl)cc1-c1cc(C(=O)NCc2cc(C(F)(F)F)cc(C(F)(F)F)c2)[nH]n1,?,?,-22%,16µM*,?,?,16µM*,?,?,21%
Cc1cccn2c(=O)c(C=O)c(N3CC(C)OC(C)C3)nc12 (stereo not drawn),i,i,-12%,3%,1%,i,/,/,/,/
O=C(CNC(=S)N(Cc1ccccc1)Cc1ccccc1F)NCc1ccc(Cl)cc1,i,i,0%,13µM*,-29%,?,13µM*,?,?,17%
CC(C)C[C@H]1CNC(=S)N1C[C@H]1CCCN1C[C@H](Cc1ccc(O)cc1)N1C[C@H](Cc2ccc(O)cc2)N(CCc2ccccc2)C1=S,/,?,-40%,10µM*,?,i,?,15µM*,4.6µM*,78%
O=C(c1ccc2[nH]ccc2c1)N1CCOc2ccc(CN3CCN(c4ccccn4)CC3)cc2C1,i,/,/,/,/,/,/,/,/,/
CCN1CCN(c2ccc(NC(=O)c3ccc(C#N)cc3F)cc2Cl)CC1,i,i,0%,5%,-2%,i,/,/,/,/
Cc1ccc(C)c(N2CCN(C(c3ccc(F)cc3)c3nnc(-c4ccccc4)o3)CC2)c1 (stereo not drawn),/,/,-8%,0%,/,/,/,/,/,/
Cc1cc(C)c(S(=O)(=O)NCCc2sc(-c3cccnc3)nc2C)c(C)c1,i,i,-18%,-3%,4%,?,/,/,/,/
OC(c1ccc(-c2ccccc2)cc1)c1ncc(-c2ccc(C(F)(F)F)cc2)[nH]1 (stereo not drawn),?,i,-113%,?,?,i,/,/,/,/
COCCOC(=O)c1[nH]c2c(c1C)C(=O)CC(c1ccccc1)C2 (stereo not drawn),?,0.92µM*,5%,10µM*,8%,0.73µM*,7.3µM*,-7%,6.5µM*,-19%
CC(=O)Nc1ccc(S(=O)(=O)c2ccnc3cc(Cl)ccc23)cc1,i,?,-75%,10µM*,/,?,23µM*,?,21µM*,15%
O=C(Nc1cccc(C(F)(F)F)c1)Nc1ccc(N2CCCC2)c(S(=O)(=O)Nc2ccccc2Cl)c1,?,7.3µM*,-56%,2.8µM*,?,8.2µM*,4.1µM*,9.2µM*,5.2µM*,100%
